Legend:
[1] = test system: Vero E6 infected with SARS-CoV-2; assay: morphology score (similarity to uninfected cells); higher = more like uninfected cells; settings: 24 h
[2] = test system: Vero E6 infected with SARS-CoV-2; assay: SARS-CoV-2 infection rate relative to infected DMSO; higher = more infection, active = 60 or less; settings: 24 h

CC1CCN(CCCC(=O)c2ccc(F)cc2)CC1 [melperone] (10 µM) was tested, and the morphology score [1] was 0.389 and the SARS-CoV-2 infection rate [2] was 80.5% (inactive).
N=C(Nc1ccccc1)Nc1ccccc1 [diphenylguanidine] (10 µM) was tested, and the morphology score [1] was 0.216 and the SARS-CoV-2 infection rate [2] was 98% (inactive).
In the case of CNC1CCCN(c2c(F)cc3c(=O)c(C(=O)O)cn(C4CC4)c3c2OC)C1 (configuration not stated) [balofloxacin] (10 µM), the morphology score [1] is reported as -0.103 and the SARS-CoV-2 infection rate [2] is reported as 104% (inactive).
In the case of CC=C1C(=O)C[C@H]2[C@@H]3CCC4=CC(=O)CC[C@]4(C)[C@H]3CC[C@]12C (10 µM), the morphology score [1] is reported as 0.0492 and the SARS-CoV-2 infection rate [2] is reported as 91% (inactive).
For CN(C)CC/C=C1\c2ccccc2CSc2ccccc21 [dosulepin] (10 µM), the morphology score [1] was 0.188 and the SARS-CoV-2 infection rate [2] was 99.5% (inactive).
In the case of CS(=O)(=O)c1ccc(Oc2cc(F)cc(C#N)c2)c2c1[C@H](O)C(F)(F)C2 (10 µM), the morphology score [1] is reported as 0.0223 and the SARS-CoV-2 infection rate [2] is reported as 99% (inactive).
With CC(C)=CCC/C(C)=C/CC/C(C)=C/CSc1ccccc1C(=O)O [salirasib] (10 µM) the morphology score [1] was 0.161 and the SARS-CoV-2 infection rate [2] was 89% (inactive).
O=C(O)COCCN1CCN(C(c2ccccc2)c2ccc(Cl)cc2)CC1 (configuration not stated) [cetirizine] (10 µM) was tested, and the morphology score [1] was 0.153 and the SARS-CoV-2 infection rate [2] was 98.2% (inactive).
Cn1c([N+](=O)[O-])cnc1COC(N)=O [ronidazole] (10 µM) was tested, and the morphology score [1] was -0.00677 and the SARS-CoV-2 infection rate [2] was 114% (inactive).
For O[C@H]1[C@H]2[C@H](O)CCCN2C[C@H]1O [swainsonine] (10 µM), the morphology score [1] was -0.0751 and the SARS-CoV-2 infection rate [2] was 97% (inactive).
In the case of CCOc1cc2ncc(C#N)c(Nc3ccc(OCc4ccccn4)c(Cl)c3)c2cc1NC(=O)/C=C/CN(C)C [neratinib] (10 µM), the morphology score [1] is reported as -0.265 and the SARS-CoV-2 infection rate [2] is reported as 102% (inactive).
c1ccc(Oc2nc(NC3CCCCC3)c3[nH]cnc3n2)cc1 (0.833333 µM) was tested, and the morphology score [1] was 0.191 and the SARS-CoV-2 infection rate [2] was 104% (inactive).
For CC(=O)N[C@H]1[C@H]([C@H](O)[C@H](O)CO)OC(O)(C(=O)O)C[C@@H]1O (mixture of isomers) [aceneuramic-acid] (10 µM), the morphology score [1] was 0.0132 and the SARS-CoV-2 infection rate [2] was 104% (inactive).
In the case of CCN(CC)CCNC(=O)c1c(C)[nH]c(/C=C2\C(=O)Nc3ccc(F)cc32)c1C [sunitinib] (0.833333 µM), the morphology score [1] is reported as 0.396 and the SARS-CoV-2 infection rate [2] is reported as 99% (inactive).
With CC(C)[N+](C)(CCC(C(N)=O)(c1ccccc1)c1ccccc1)C(C)C [isopropamide-iodide] (10 µM) the morphology score [1] was 0.192 and the SARS-CoV-2 infection rate [2] was 100% (inactive).
In the case of CCOC(=O)[C@H](CCc1ccccc1)N[C@@H](C)C(=O)N1[C@H](C(=O)O)C[C@H]2CCCC[C@@H]21 [trandolapril] (10 µM), the morphology score [1] is reported as 0.00679 and the SARS-CoV-2 infection rate [2] is reported as 106% (inactive).

— the supplement of paper PMC13380429
